Holding throughout (settings): concentration: 10 µM; 24 h
In test [1] the test system is HCC1569. As to the kind of experiment: cell number relative to DMSO (% of DMSO); higher = more cells (less growth inhibition / toxicity). In outline: (§1)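 H1.0 nuclear intensity or cell number is expressed as percent of the plate control, with the median of replicates taken. HCC1569 and TDF cells were treated with compounds at 10 µM for 24 h at 37 °C, in triplicate, then fixed and immunostained for H1.0 with DAPI as a nuclear stain. HCC1569 values were smoothed to correct for positional effects.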

Test [2] deals with TDF. The description is as above. In outline:
as §1

For test [3], the system named is TDF. In words: H1.0 immunofluorescence intensity relative to DMSO (% of DMSO); higher = stronger H1.0 induction, active = 120 or more. The gist of the method: as §1
The subject of test [4] is HCC1569. In words: H1.0 immunofluorescence intensity relative to DMSO (% of DMSO); higher = stronger H1.0 induction, active = 140 or more. The gist of the method:
as §1

± gives the standard deviation of the averaged measurements.
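Throughout, for H1.0 immunofluorescence intensity relative to DMSO: TDF is a line of transformed human dermal fibroblasts of mesenchymal origin.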
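Throughout, for cell number relative to DMSO: TDF denotes transformed human dermal fibroblasts of mesenchymal origin.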

Consider `FC(F)(F)c1cc(NC(=S)Nc2ccc(Br)cc2-c2nn[nH]n2)cc(C(F)(F)F)c1`, for which the cell number in the test on HCC1569 [1] was found to be 90.3; with TDF [2], 85.6. Moreover, the H1.0 immunofluorescence intensity in the test with TDF [3] was 90.2 (inactive); with HCC1569 [4], 120 (inactive).
For `CCCC(CCC)C(=O)O` [Valproic acid], in that order: 100, 111, 97 (inactive) and 105 (inactive).
The corresponding values for `CCOC(=O)C12CC1C(=NO)c1ccccc1O2` (stereo unspecified) are 100, 105, 93.9 (inactive) and 97.2 (inactive).
On to `CC(=O)N1CCN(c2ccc(OCC3COC(Cn4ccnc4)(c4ccc(Cl)cc4Cl)O3)cc2)CC1` (stereo unspecified) [Ketoconazole], for which the cell number in the test with HCC1569 [1] came to 85.7 ± 11; with TDF [2], 97.3 ± 15. In addition, the H1.0 immunofluorescence intensity is 101 (inactive) in the test on TDF [3] and 118 (inactive) in the test on HCC1569 [4].
For `O=C(C=Cc1ccc(O)c(O)c1)OCCc1ccccc1`, in that order: 74.8 ± 3.7, 85.77 ± 0.57, 93.1 (inactive) and 113 (inactive).
For `CC1(C)SC2C(NC(=O)C(N)c3ccc(O)cc3)C(=O)N2C1C(=O)O` (stereo unspecified) [Amoxicillin], in that order: 107, 103, 105 (inactive) and 104 (inactive).
As for `O=C1NCCN1CCN1CCC(c2cn(-c3ccc(F)cc3)c3ccc(Cl)cc23)CC1`, the cell number was 66.8 in the test with HCC1569 [1] and 39.3 in the test on TDF [2]. Moreover, the H1.0 immunofluorescence intensity in the test with TDF [3] was 213 (active); in the test on HCC1569 [4] it was 139 (inactive).
The corresponding values for `CCCCCCCCCCCCCCCCCCc1ccc(C(=O)/C=C/C(=O)O)cc1` [(2E)-4-(4-octadecylphenyl)-4-oxo-2-butenoic acid] are 100, 105, 97.6 (inactive) and 107 (inactive).
The corresponding values for `Cl.NCCc1ccc(O)c(O)c1` [Dopamine hydrochloride] are 106, 100, 93.5 (inactive) and 89.7 (inactive).

The record behind these values is the supplement of paper PMC7156485.
